Data as given in PubChem BioAssay AID1903 (Southern Research Specialized Biocontainment Screening …, 2009).
In all, about 310,000 compounds went through this assay and about 1,200 (0.39%) were called active. The rule behind the calls is not given here. A selection follows. Entries with a potency or affinity are not part of this list.

What follows are compounds tested against Large T antigen (Simian virus 40) (UniProt P03070) (assay: SV40 large T antigen inhibitors, biochemical (AID 1903)). Conditions: SV40 large T antigen ATPase/helicase inhibition assay; at 20 µM; stronger effect = higher value.
Sequence of Large T antigen (Simian virus 40) (P03070 whole entry, looked up): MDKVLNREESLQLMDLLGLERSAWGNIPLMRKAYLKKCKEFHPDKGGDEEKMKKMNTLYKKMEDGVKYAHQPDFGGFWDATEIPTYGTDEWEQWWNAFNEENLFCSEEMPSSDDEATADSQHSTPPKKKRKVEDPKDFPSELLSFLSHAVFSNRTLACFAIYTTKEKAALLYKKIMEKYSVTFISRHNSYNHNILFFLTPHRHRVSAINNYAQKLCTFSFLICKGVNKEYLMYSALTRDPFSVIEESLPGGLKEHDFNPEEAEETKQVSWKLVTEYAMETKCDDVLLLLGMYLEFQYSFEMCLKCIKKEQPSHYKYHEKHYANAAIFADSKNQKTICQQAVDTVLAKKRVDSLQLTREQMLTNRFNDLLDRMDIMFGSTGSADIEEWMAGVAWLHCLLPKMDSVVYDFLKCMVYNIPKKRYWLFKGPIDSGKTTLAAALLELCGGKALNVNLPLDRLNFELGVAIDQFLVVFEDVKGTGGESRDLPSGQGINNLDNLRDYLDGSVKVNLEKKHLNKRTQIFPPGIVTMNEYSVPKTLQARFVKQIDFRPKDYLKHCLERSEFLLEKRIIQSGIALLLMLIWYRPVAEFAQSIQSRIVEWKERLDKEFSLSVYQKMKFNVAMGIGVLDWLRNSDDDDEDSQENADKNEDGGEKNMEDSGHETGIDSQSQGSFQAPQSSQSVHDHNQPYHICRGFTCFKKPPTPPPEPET

inhibition, inactive:
CCN1CCc2c(OCC(=O)Nc3ccc4c(c3)OCCO4)cccc2C1=O 1.06%, Cc1cc(C)c(S(=O)(=O)c2ccc(Cl)cc2)c(=O)[nH]1 7.48%, CCOc1ccc(-c2[nH]nc3c2C(c2ccc4c(c2)OCO4)C(C#N)=C(N)O3)cc1OC (stereo unspecified) 17%, O=C(CN(c1ccccc1Cl)S(=O)(=O)c1ccccc1)N/N=C/c1ccccc1C(=O)O 9.75%, CC(=O)N1CCN(CC(=O)Nc2sccc2C#N)CC1 4.43%, CCOc1ccccc1NC(=O)C1CC2CCCC(C1)C2=O (stereo unspecified) 14.6%, CCc1ccccc1NC(=O)Cn1c(=O)n(-c2ccc(CC(=O)NCC3CCCO3)cc2)c(=O)c2ccccc21 (stereo unspecified) 23.2%, O=c1cc(-c2ccc([N+](=O)[O-])cc2)c2ccc(O)cc2o1 9.32%, CN(C)Cc1c(O)ccc2c(=O)c(-c3ccc(Cl)cc3)coc12 2.49%, COc1ccc(-n2cnnc2SCCC#N)cc1 2.92%, COc1cc(CNc2ccc(N3CCOCC3)c(C(=O)O)c2)ccc1OCC(N)=O 14%, CCOc1cc(CNc2ccc3c(c2)OCCO3)cc(Br)c1OCC(N)=O 32.4%, CCOc1cc(CNc2ccc(N3CCCCC3)cc2)cc(Br)c1OCC(=O)NC(C)(C)C 19.5%, COc1cc(CNC(C)(C)C)ccc1OCC(=O)NC(C)(C)C 12.2%, COc1cc(CNCCN2CCOCC2)ccc1OCC(=O)NC(C)(C)C 3.18%, COc1cc(CNCCCN2CCOCC2)ccc1OCC(=O)NC(C)(C)C -1.04%, O=C(c1cc2ccccc2o1)n1nnc2ccccc21 3.13%, CC(C)(C)NS(=O)(=O)c1cc(C(=O)Nc2sccc2C#N)ccc1Cl 8.52%, COc1cc(NC(=O)C2CCCN(S(=O)(=O)c3ccc4c(c3)oc(=O)n4C)C2)cc(OC)c1 (stereo unspecified) 1.24%, O=C(O)CSCC(=O)N1CCN(c2nc3cc(Cl)ccc3s2)CC1 8.15%, C=CCNC(=O)c1ccccc1NS(=O)(=O)c1ccccc1 4.06%, CCN(CC)CCNC(=O)c1cn(-c2ccccc2)nc1-c1cccs1 12.7%, Nc1nc(-c2ccc(-n3nncc3-c3ccco3)cc2)cs1 13.1%, c1coc(-c2nc3ccccc3nc2-c2ccco2)c1 50.2%, c1coc(-c2nnc(-c3ccco3)nn2)c1 63.8%, c1ccc(-c2nc(-c3ccco3)cs2)nc1 23.7%, COc1ccc(-c2csc(C)n2)cc1Br 10.3%, Cc1nc(-c2ccccc2)cs1 12.6%, COc1ccc(-c2csc(C)n2)cc1OC 2.09%, COc1ccc(-c2csc(-c3ccc(O)cc3)n2)cc1 21%, COc1ccc(-c2csc(C)n2)cc1 13.6%, Oc1ccccc1-c1csc(-c2ccccc2)n1 6.78%, O=C1Nc2ccc(Br)cc2C1(O)c1ccc(F)cc1 (stereo unspecified) 5.56%, COc1ccc(F)cc1C(=O)C1CCCN(Cc2c(C)n(C)n(-c3ccccc3)c2=O)C1 (stereo unspecified) 25.2%, COc1ccc(C(=O)NC2CCCCC2)cc1S(=O)(=O)N1CCOCC1 1.05%, CC(OC(=O)c1cccc(Cl)c1)C(=O)NC1CCCCC1C (stereo unspecified) 27.1%, Nc1nnc(SCC(=O)N2CCCCC2)s1 -7.45%, COc1ccc(-n2nc3cc(C)c(N)cc3n2)cc1Cl -6.4%, O=C(CN(Cc1ccccc1)C(=O)c1csnn1)NCc1ccccc1 7.5%, Cc1nc2ccc(NC(=O)c3ccc(Cl)c([N+](=O)[O-])c3)cc2s1 6.3%, Cc1nc2ccc(NC(=O)c3ccc([N+](=O)[O-])cc3[N+](=O)[O-])cc2s1 8.68%, CCOc1ccc(C(Nc2cccnc2)c2cc(Cl)c3cccnc3c2O)cc1 (stereo unspecified) 15.7%, COc1ccccc1C(NC(C)=O)c1cc(Cl)c2cccnc2c1O (stereo unspecified) 3.72%, CCOC(=O)C1(Cc2ccccc2C)CCCN(S(=O)(=O)CC)C1 (stereo unspecified) 6.84%, Cc1cc(C)c(C)c(S(=O)(=O)Nc2ccc(O)cc2)c1C 30.2%, Cc1cc(C)c(S(=O)(=O)Nc2ccc(O)cc2)cc1C 48.1%, Cc1cc(C)c(S(=O)(=O)Nc2ccc(O)cc2)c(C)c1 29.1%, Cc1ccc(C)c(S(=O)(=O)Nc2ccc(C(N)=O)cc2)c1 20.6%, COCCOc1cc(N(CC(=O)N(C)C)S(=O)(=O)c2ccccc2)c(Cl)cc1Cl -5.2%, Cc1cc(C)c2c(=O)[nH]n(C3CCOC(C)(C)C3)c2n1 (stereo unspecified) 13.4%, O=C(Nc1ccccc1C(=O)Nc1nnc(C(F)(F)F)s1)c1ccccc1Cl 10.1%, CNC(=O)c1cc(S(=O)(=O)NCc2ccncc2)ccc1OC 11.8%, COc1ccccc1S(=O)(=O)CC(O)COc1ccc(F)cc1Cl (stereo unspecified) 4.29%, COc1ccc(/C=C/C(=O)C2CC2)cc1COc1c(C)cccc1C 7.52%, COC(=O)CC1SC(=O)NC1=Nc1ccc(C)cc1 (stereo unspecified) 0.63%, COC(=O)CC1SC(=O)NC1=Nc1ccc(OC)cc1 (stereo unspecified) 3.46%, Cc1cc(S(=O)(=O)NCc2ccccc2)ccc1OCC(=O)NCc1cccnc1 8.52%, O=C(COc1ccccc1Br)Nc1ccc2c(c1)OCCCO2 8.78%, CCOc1ccc(N2C(=O)CC(Sc3n[nH]c(-c4ccccc4)n3)C2=O)cc1 (stereo unspecified) 33.8%, COc1ccc(N2C(=O)CC(Sc3n[nH]c(-c4ccc(C)cc4)n3)C2=O)cc1 (stereo unspecified) 28.9%, Cc1nc2ccccc2n1CC(=O)NCCN1CCOCC1 21.1%, CCCCn1c(N)c(N(CCOC)C(=O)COC(=O)CSc2cc(C)c3ccccc3n2)c(=O)[nH]c1=O 11.3%, OCCNc1nc(Nc2ccccc2)nc2ccccc12 1.4%, OCCNc1nc(Nc2ccc(Br)cc2)nc2ccccc12 2.29%, Oc1ccccc1Nc1nc(NCC2CCCO2)c2ccccc2n1 (stereo unspecified) 31.9%, c1ccc(Nc2nc(NCC3CCCO3)c3ccccc3n2)cc1 (stereo unspecified) 5.53%
